Results reported in ChEMBL document CHEMBL1157539, “Thousands of chemical starting points for antimalarial lead identification” (Nature, 2010).

Tests used:
Format in all cases: functional
Plasmodium falciparum [1] = assay: GSK_TCMDC: Inhibition of Plasmodium falciparum 3D7 in whole red blood cells, using parasite LDH activity as an index of growth. Test compounds present at 2uM
Plasmodium falciparum [2] = assay: GSK_TCMDC: Inhibition of Plasmodium falciparum Dd2 in whole red blood cells, using parasite LDH activity as an index of growth. Test compounds present at 2uM
HepG2 = assay: GSK_TCMDC: Percent inhibition of human HepG2 cell line. Test compounds present at 10uM.

| SMILES | Inhibition (Plasmodium falciparum [1]) [%] | Inhibition (Plasmodium falciparum [2]) [%] | Inhibition (HepG2) [%] |
| --- | --- | --- | --- |
| COCCNC(=O)c1ccc(OC2CCN(CC(C)=Cc3ccccc3)CC2)c(Cl)c1 | 94 | 95 | 18 |
| CC(=O)Nc1ccc(S(=O)(=O)N(Cc2cccc(Oc3ccccc3)c2)C2CCN(C/C=C(\C)CCC=C(C)C)CC2)cc1 | 100 | 99 | 22 |
| CC(Oc1ccc(Cl)cc1)C(=O)Nc1cc(C(F)(F)F)ccc1-n1cncn1 (configuration not stated) | 99 | 98 | 0 |
| CCc1nnc2sc(-c3cccc(NC(=O)c4ccc(C)c([N+](=O)[O-])c4)c3)nn12 | 82 | 46 | 10 |
| CCNc1cc(C(=O)N[C@@H](Cc2ccccc2)[C@H](O)CNC(C)(C)Cc2cccc(Cl)c2)cc(N2CCCCS2(=O)=O)c1.Cl | 97 | 74 | 17 |
| O=C(Nc1ccc(-c2cccc(-c3nc4ccccc4[nH]3)c2)cc1)Nc1ccc(Cl)c(Cl)c1 | 100 | 80 | 61 |
| COc1cc(NCCCNCc2cn(Cc3cc(Br)cc(Br)c3)c3ccccc23)nc2ccccc12 | 100 | 85 | 99 |
| CC(C)(C)c1ccc(NC(=O)c2cccc(CN3CCCN(Cc4cccc(C#N)c4)CC3)c2)cc1.O=C(O)C(F)(F)F | 97 | 12 | 39 |
| COc1ccc2nccc([C@@H](O)CN3CCC(NCCOc4ccncc4)CC3)c2c1.O=C(O)C(=O)O | 100 | 0 | 11 |
| CC(C)c1ccc(CN2CCC(CNC(=O)c3cc(-c4cccc(F)c4)cs3)C2)cc1.O=C(O)C(F)(F)F (configuration not stated) | 100 | 46 | 59 |
| Br.CCCCCCCCc1c(C)nc(C)c(Br)c1O | 96 | 92 | 0 |
| O=C(c1cccs1)N1CCN(c2ccc([N+](=O)[O-])c(NC3CC3)c2)CC1 | 100 | 95 | 0 |
| Cc1cc(N[C@@H](Cc2ccccc2)C(=O)NCCCOC(C)C)nc(NCC2CCCCC2)n1.O=C(O)C(F)(F)F | 94 | 25 | 17 |
| Cc1cc(=O)c(-c2ccc(Oc3cccc(OC(F)(F)F)c3)cc2)c(C)[nH]1 | 97 | 96 | 13 |
| O=C(O)C(F)(F)F.OCC1CCN(Cc2cccc(-c3ccc(-c4nc5cc(F)ccc5[nH]4)cc3)c2)CC1 | 100 | 86 | 11 |
| Cc1ccc2nc3sc(C(=O)NCCCN4CCC(N5CCCCC5)CC4)cc3cc2c1 | 100 | 71 | 11 |
| Cc1c(-c2ccccc2)ccc2[nH]cc(CC#N)c12 | 95 | 85 | 2 |
| CCc1c(C)nc(-n2nc(C)cc2NC(=O)c2cccc3ccccc23)[nH]c1=O | 98 | 89 | 39 |
| COc1cc(-c2nc(C(C)(C)CN)[nH]c2-c2ccncc2)ccc1Br.Cl | 97 | 95 | 17 |
| COc1cc(-n2c(CN3CCCC3)nc3cc(-c4ccc(Cl)cc4)sc3c2=O)ccc1OCCN1CCCC1.O=C(O)C(F)(F)F | 94 | 90 | 66 |

| SMILES | Inhibition (Plasmodium falciparum [1]) [%] | Inhibition (Plasmodium falciparum [2]) [%] | Inhibition (HepG2) [%] |
| --- | --- | --- | --- |
| CCN(CC)c1ccc(C(c2ccc(N(CC)CC)cc2)c2ccc([N+](=O)[O-])cc2)cc1 | 82 | 63 | 20 |
| Cl.FC(F)(F)c1cc(Nc2ccc(Oc3ccccc3)cc2)c2cc(-c3ccncc3)ccc2n1 | 100 | 70 | 0 |
| Cc1cccc(-c2nn(-c3ccccc3)c3[nH]c(=O)c(CNC4CCCC4)cc23)c1 | 98 | 97 | 18 |
| O=C(O)C(F)(F)F.O=S(=O)(NCCN1CCCC1)c1ccc(-c2cccc(CNCCc3cccs3)c2)cc1 | 95 | 30 | 41 |
| CN(C)CCCOc1ccc(CNCc2cccc(Oc3ccc(Cl)cc3)c2)cc1.O=C(O)C(F)(F)F | 100 | 30 | 52 |
| O=C(N[C@H]1CCCC[C@H]1C(=O)O)c1ccccc1 | 95 | 3 | 7 |
| COC(=O)CCn1c(C2CCN(CC3CCC(NC(=O)/C=C/c4ccc(Cl)c(Cl)c4)CC3)CC2)nc2ccccc21 (configuration not stated) | 94 | 10 | 14 |
| O=C(C=Cc1ccc(Cl)c(Cl)c1)NCCCCCN1CCC(CCNS(=O)(=O)c2ccc(Br)cc2)CC1 | 91 | 0 | 58 |
| CC(C)COc1ccc(Cl)cc1Cc1ccc(-c2nc3cc(CCN(C)C)ccc3[nH]2)o1.Cl | 92 | 7 | 10 |
| CC(C)N1CCC(N(Cc2ccc(-c3ccc(Cl)cc3)cc2)C(=O)Cn2c(CCc3cccc(F)c3F)nc(=O)c3ccccc32)CC1.O=C(O)C(O)C(O)C(=O)O | 86 | 70 | 61 |
| Cc1cc(-c2ccc(CNCCc3cccs3)cc2)ccc1S(=O)(=O)NCc1ccccc1.O=C(O)C(F)(F)F | 94 | 0 | 28 |
| Cc1ccc(S(=O)(=O)NC2CCN(c3ccnc4cc(Cl)ccc34)C2)cc1.O=C(O)C(F)(F)F (configuration not stated) | 99 | 90 | 21 |
| Cc1cc(C(F)(F)F)cc(-n2ncc(-c3ccc(C(=O)NCc4ccccc4N)cc3)c2N)n1.O=C(O)C(F)(F)F | 99 | 89 | 10 |
| CCc1ccc(CN2CCC(CNC(=O)c3cc(-c4cccc(C(F)(F)F)c4)cs3)C2)cc1.O=C(O)C(F)(F)F (configuration not stated) | 97 | 48 | 45 |
| CCOc1cc(CC)ccc1C1CCN(CCCCNC(=O)c2ccc(NC(=O)c3ccc(Cl)cc3)cc2)CC1.Cl | 100 | 58 | 11 |
| CCCNCc1ccc(-c2ccc(CN(CC3CCCO3)C(=O)C3CC(=O)c4ccccc43)cc2)nc1.O=C(O)C(F)(F)F (configuration not stated) | 100 | 65 | 0 |
| CN(C)CCOc1cc(NC(=O)Nc2ccc(-c3ccccc3)cc2)ccc1I | 100 | 45 | 9 |
| O=C(NCCCCCN1CCCN(C(=O)Nc2ccc(F)c(C(F)(F)F)c2)CC1)C1CC1c1ccc(Cl)c(Cl)c1 (configuration not stated) | 90 | 1 | 61 |
| Cc1nc(N)nc(N)c1C#CC1CCCC1 | 96 | 2 | 68 |
| CC(CNC(=O)c1cc2c(Cl)cc(Cl)cc2[nH]1)CNc1cc(=O)c2ccccc2[nH]1.O=C(O)C(F)(F)F (configuration not stated) | 97 | 11 | 11 |

| SMILES | Inhibition (Plasmodium falciparum [1]) [%] | Inhibition (Plasmodium falciparum [2]) [%] | Inhibition (HepG2) [%] |
| --- | --- | --- | --- |
| O=C(/C=C/c1ccc(Cl)c(Cl)c1)NCCCCCN1CCC(NC(=O)Nc2ccc(C(F)(F)F)cc2)C1 (configuration not stated) | 100 | 6 | 11 |
| O=C(O)C(F)(F)F.O=C1COC2(CN1C1CCN(Cc3ccc(O)cc3Cl)C1)c1ccccc1-c1ccccc12 (configuration not stated) | 82 | 70 | 10 |
| Cl.N=C(N)Nc1ccc(OCCCCCOc2ccc(NC(=N)N)cc2Br)c(Br)c1 | 92 | 95 | 27 |
| COc1ccc(Cn2c(Nc3cccc(C(F)(F)F)c3)nc3cc(C(=O)NC4CC4)cnc32)cc1Cl | 94 | 96 | 0 |
| CN(C)CCCNCc1ccc(-c2ccc(CNCCc3ccccc3)cc2)cc1.O=C(O)C(F)(F)F | 100 | 87 | 61 |
| COc1cc(C(=O)NCc2nn(CCN3CCC(N4CCCC4)CC3)cc2-c2ccc(Cl)c(Cl)c2)cc(OC)c1OC | 97 | 0 | 16 |
| Cl.N=C(N)Nc1nc(-c2ccc(NC(=N)N3CCC[C@H]3CN3CCCC3)cc2)cs1 | 82 | 66 | 6 |
| COc1cc(C=C(C2=NC(=O)CS2)c2nc3cccnc3n2C)ccc1O | 89 | 48 | 7 |
| CCN1CCN(c2cc(C)c3cc(NC(=O)c4cc(OC)cc(OC)c4)ccc3n2)CC1 | 100 | 90 | 0 |
| O=C(O)C(F)(F)F.c1ccc(CCNCc2ccc(-c3ccc(CNc4ccc5ncccc5c4)cc3)cc2)cc1 | 96 | 27 | 36 |
| O=C(/C=C/c1ccc(Cl)c(Cl)c1)NCCCCCN1CCCN(C(=O)Nc2ccc(Cl)c(Cl)c2)CC1 | 100 | 2 | 55 |
| N#CC(c1ccc(Cl)cc1)c1ccc2c(C(F)(F)F)cc(C(F)(F)F)nc2n1 (configuration not stated) | 97 | 54 | 68 |
| N=C(/N=C(/NCCCCCCN/C(=N/C(=N)NCc1ccc(Cl)c(Cl)c1)N1CCCCC1)N1CCCCC1)NCc1ccc(Cl)c(Cl)c1 | 100 | 99 | 6 |
| COC(=O)C1=C(C)NC2=C(C(=O)CC(c3ccc(OC)c(OC)c3)C2)C1c1cccc(O)c1 (configuration not stated) | 99 | 69 | 2 |
| O=C(Cc1ccc(NC(=O)c2ccc(O)c(-c3cccc([N+](=O)[O-])c3)c2)cc1)NCCN1CCCCC1 | 89 | 3 | 4 |
| COc1ccccc1CCNc1nc(C)cc(NCCC(=O)NCCOc2ccccc2)n1.O=C(O)C(F)(F)F | 85 | 14 | 11 |
| CN(C)CCOc1ccc(-c2cc(-c3ccc(Cl)c(O)c3)c(-c3ccncc3)[nH]2)cc1.Cl | 98 | 92 | 54 |
| Cc1cc(=NN=Cc2ccccc2)c2cc(F)ccc2[nH]1 | 100 | 94 | 11 |
| CCc1c(C(=O)NC2CCC(N3CCC(c4ccccc4OC)CC3)CC2)[nH]c2ccc(Br)cc12 (configuration not stated) | 100 | 98 | 85 |
